We go through seven compounds from PubChem BioAssay (NCATS).

Values without a mark were called inactive. Records with an inconclusive call do not appear. Activity calls are given as the source filed them. Unless noted, the call rests on the fitted dose curve; in most records, active means well fitted curve in either direction with a large enough effect (not every such curve was filed as active); inconclusive means small, poorly fitted or top-dose-only effect, or another doubt; inactive means flat fitted curve, though single readings scatter.

The target of test [1] is Lysosomal acid glucosylceramidase (Homo sapiens) (UniProt P04062). Put plainly: Glucocerebrosidase-p2 (AID 348; in the data active means potency below about 10 µM; further: potency means the concentration at half of the fitted maximal effect). The conditions noted are these: purified GBA, blue fluorogenic substrate, 40 min. Summed up: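 Normal human glucocerebrosidase (0.2 nM) with blue fluorogenic substrate (80 uM final) in citrate/phosphate pH 5.9 with 10mM sodium taurocholate, 0.01% tween-20; 40 min RT, NaOH/glycine stop; fluorescence Ex 365/Em 440; AC50 from a titration from 0.6 nM upwards.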

Test [2] can be described thus: AP1 Signaling Pathway (AID 357).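 Further: ME-180 reporter cells stimulated with EGF at its EC50 level; on the % scale 0 is the no-effect control and ±100 the full control effect.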 As to conditions: ME-180 AP-1-bla reporter, EGF-induced, beta-lactamase ratio, 5 h; at 7.69 µM (top of the series) unless noted. Summed up: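 A ratiometric CCF4 readout (405 nm excitation; 460 and 530 nm emission) quantified AP-1-driven beta-lactamase in ME-180 cells after 5 h with compound and EC50 EGF; AC50 values were derived for activators and inhibitors.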

Test [3] is described as follows: NFAT Signaling Pathway (AID 444).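 Further: carbachol stimulus at about its EC50 of 1 µM final; on the % scale 0 is the no-effect control and ±100 the full control effect.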 As to conditions: Jurkat NFAT-bla M1, carbachol, beta-lactamase ratio, 5 h; at 7.69 µM (top of the series) unless noted. In a few lines: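 Jurkat cells carrying an NFAT-driven β-lactamase reporter and co-transfected muscarinic M1 receptor were treated with compound plus carbachol (1 uM final, an EC50 level) for 5 h at 37 °C. CCF4 loading followed for 1 h at RT; 460/530 nm ratio gave %activity.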

The nature of test [4]: Stat Signaling Pathway (AID 446).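 Further: ME-180 cervical cancer cells given 40 pM IL-6 alongside compound; SIE-controlled beta-lactamase reporter measured as 460/530 nm FRET emission ratio; on the % scale 0 is the no-effect control and ±100 the full control effect.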 As to conditions: ME-180 (cervical carcinoma) SIE beta-lactamase reporter, IL-6 stimulated, 5 h; at 7.69 µM (top of the series) unless noted. In a few lines: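 Normalization used AC90 stimulation (300 pM IL-6) and AC90 inhibition (125 nM pan-JAK inhibitor at 40 pM IL-6). The underlying signal is SIE-driven beta-lactamase in ME-180 cells after 5 h IL-6 exposure with compound.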

The target of test [5] is Glucocorticoid receptor (Homo sapiens) (UniProt P04150). Put plainly: GR-GFP Redistribution (AID 450;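 active means compounds whose dose series gives a full or clear partial fitted curve of increased nuclear translocation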; further: potency means the concentration at half of the fitted maximal effect). The conditions noted are these: U2OS GR-GFP nuclear translocation, laser cytometry, 2 h.
Test [6] has the same target. Put plainly: GR-EFC Redistribution (AID 451; calls by dose curve; further: potency means the concentration at half of the fitted maximal effect). As to conditions: CHO-K1 GR-EFC translocation, beta-gal luminescence, 2 h. Summed up:
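CHO-K1 cells stably expressing nuclear-localized β-gal enzyme acceptor and GR fused C-terminally to the enzyme donor fragment; ligand-driven nuclear translocation restores β-gal by complementation. Compounds titrated up to 46 uM final, 2 h at 37 °C; luminescence read.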

Test [7] deals with Mitogen-activated protein kinase 10 (Mus musculus) (UniProt Q61831). Put plainly: JNK3 AlphaScreen Assay (AID 530).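 Further: kinase came from lysate of stimulated human HepG2 cells; on the % scale 0 is the no-effect control and ±100 the full control effect.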 The conditions noted are these: JNK3 lysate, c-Jun phosphorylation; series mostly up to 11.4 µM. In a few lines: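 Biotinylated GST-cJun(1-79) served as substrate for JNK3 in HepG2 lysates stimulated with IL-1beta and TNF-alpha. ATP was 10 uM final, pH 7.6. Ser73 phosphorylation was quantified by AlphaScreen (680 nm excitation).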
On the technique in general: Alpha assays give light when donor and acceptor beads are brought close together.

In test [8] the target is 3',5'-cyclic-AMP phosphodiesterase 4B (Homo sapiens) (UniProt Q07343). Kind of test: qHTS Assay for Inhibitors of PDE-IV (AID 607; active means well fitted activation curve with a large enough effect in the main read-out, with a control signal flat, not every such curve was filed as active; further: % of control where 0% means no effect). As to conditions: HEK293 ACTOne CNG channel cells, membrane potential fluorescence; series mostly up to 22.9 µM. Summed up: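 HEK293 ACTOne cells with CNG channel (1000/well), endogenous PDE4; membrane potential dye, compounds up to 22.9 uM final. Fluorescence Ex 535/Em 590; RO 20-1724 (100 uM final) as reference.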
On the technique in general: Quantitative high-throughput screening tests each substance at several concentrations.

Test [9] deals with ATP-dependent 6-phosphofructokinase (Trypanosoma brucei brucei) (UniProt O15648). Kind of test: qHTS Assay to Find Inhibitors of T. brucei phosphofructokinase: hit validation (AID 492961; active means well fitted curve in the direction sought with a large enough effect; an effect the other way counts as inactive or inconclusive). As to conditions: T. brucei PFK, ADP-Glo luminescence; series mostly up to 51.4 µM. In a few lines:
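Percent activity derived from corrected luminescence, normalized between 0x and 1x enzyme controls, then fitted to concentration-response curves. Conditions: 1.25 nM PFK, 0.1 mM ATP, 0.5 mM F6P, 45 min RT.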

Test [10] is described as follows: qHTS profiling for inhibitors of Plasmodium falciparum proliferation (AID 504749; active means well fitted curve in the direction sought with a large enough effect; an effect the other way counts as inactive or inconclusive; further: potency means the concentration at half of the fitted maximal effect;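 on activity, negative = inhibition: 0% = DMSO vehicle and full inhibition = artemisinin control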; on all read-outs here: nearly all actives have a fitted effect of over 60% in size). As to conditions: P. falciparum in erythrocytes, SYBR Green DNA, 72 h; for activity, negative = inhibition: at 28.7 µM (top of the series). In a few lines: (§1)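 Fluorescence of SYBR Green-bound parasite DNA, read at 485/535 nm, served as the growth measure. Infected erythrocytes were cultured with compound 72 h; artemisinin (0.29 uM) and DMSO wells defined the normalization range.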

Test [11] deals with AS120. Described as above. The conditions noted are these: P. falciparum in erythrocytes, SYBR Green DNA, 72 h; series mostly up to 28.7 µM. In a few lines:
as §1

Test [12] has as its system ATS189. The test is described as above. As to conditions: P. falciparum in erythrocytes, SYBR Green DNA, 72 h; series mostly up to 28.7 µM. In a few lines: as §1
Test [13] concerns W2. The description is as above. As to conditions: P. falciparum in erythrocytes, SYBR Green DNA, 72 h; series mostly up to 28.7 µM. In a few lines:
as §1

In test [14] the target is Cytochrome P450 1A2 (Homo sapiens) (UniProt P05177). Kind of test: p450-cyp1a2 (AID 410; calls by dose curve; further: potency means the concentration at half of the fitted maximal effect). As to conditions: recombinant CYP1A2, luciferin-ME demethylation, luminescence; series mostly up to 11.4 µM. In a few lines:
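20nM CYP1A2, 100uM Luciferin-ME (=Km), 100mM KPO4; cpd 10 min RT; +NADPH regen, 60 min RT; stop/detect 20 min; luminescence. Normalized to furafylline 57 uM = full inhibition.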

For test [15], the target named is Cytochrome P450 2C19 (Homo sapiens) (UniProt P33261). Kind of test: qHTS Assay for Inhibitors and Substrates of Cytochrome P450 2C19 (AID 899; active means well fitted curve in the direction sought with a large enough effect; an effect the other way counts as inactive or inconclusive; further: potency means the concentration at half of the fitted maximal effect; nearly all actives have a fitted effect of over 60% in size). The conditions noted are these: recombinant CYP2C19, luciferin-H EGE luminescence; series mostly up to 11.4 µM. Summed up:
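NADPH-dependent conversion of Luciferin-H EGE (10uM, at KM) by 5nM enzyme in 50mM KPO4, 60 min at 37C following 10 min compound preincubation. Stopped with luciferin detection buffer; luminescence read after 20 min.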

Chain of Glucocorticoid receptor (Homo sapiens) (P04150 whole entry, looked up): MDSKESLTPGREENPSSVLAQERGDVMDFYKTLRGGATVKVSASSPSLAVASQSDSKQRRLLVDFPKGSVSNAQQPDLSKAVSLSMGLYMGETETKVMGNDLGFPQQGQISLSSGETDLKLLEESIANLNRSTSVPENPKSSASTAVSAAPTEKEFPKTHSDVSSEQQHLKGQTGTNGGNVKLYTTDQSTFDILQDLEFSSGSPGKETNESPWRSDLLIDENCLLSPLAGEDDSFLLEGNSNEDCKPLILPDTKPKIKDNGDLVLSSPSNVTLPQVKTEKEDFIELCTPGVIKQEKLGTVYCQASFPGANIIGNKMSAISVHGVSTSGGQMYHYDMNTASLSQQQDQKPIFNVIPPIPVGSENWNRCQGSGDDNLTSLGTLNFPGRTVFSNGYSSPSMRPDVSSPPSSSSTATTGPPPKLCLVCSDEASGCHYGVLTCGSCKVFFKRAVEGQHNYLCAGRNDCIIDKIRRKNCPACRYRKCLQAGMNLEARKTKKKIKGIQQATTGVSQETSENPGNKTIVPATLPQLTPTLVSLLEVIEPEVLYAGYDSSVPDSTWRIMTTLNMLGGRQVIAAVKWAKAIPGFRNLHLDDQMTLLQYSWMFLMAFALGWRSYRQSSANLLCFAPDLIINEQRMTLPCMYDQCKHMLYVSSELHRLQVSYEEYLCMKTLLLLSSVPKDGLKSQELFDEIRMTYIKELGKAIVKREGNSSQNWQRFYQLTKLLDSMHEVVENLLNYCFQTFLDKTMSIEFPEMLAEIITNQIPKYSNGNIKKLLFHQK
Chain of 3',5'-cyclic-AMP phosphodiesterase 4B (Homo sapiens) (Q07343 whole entry, looked up): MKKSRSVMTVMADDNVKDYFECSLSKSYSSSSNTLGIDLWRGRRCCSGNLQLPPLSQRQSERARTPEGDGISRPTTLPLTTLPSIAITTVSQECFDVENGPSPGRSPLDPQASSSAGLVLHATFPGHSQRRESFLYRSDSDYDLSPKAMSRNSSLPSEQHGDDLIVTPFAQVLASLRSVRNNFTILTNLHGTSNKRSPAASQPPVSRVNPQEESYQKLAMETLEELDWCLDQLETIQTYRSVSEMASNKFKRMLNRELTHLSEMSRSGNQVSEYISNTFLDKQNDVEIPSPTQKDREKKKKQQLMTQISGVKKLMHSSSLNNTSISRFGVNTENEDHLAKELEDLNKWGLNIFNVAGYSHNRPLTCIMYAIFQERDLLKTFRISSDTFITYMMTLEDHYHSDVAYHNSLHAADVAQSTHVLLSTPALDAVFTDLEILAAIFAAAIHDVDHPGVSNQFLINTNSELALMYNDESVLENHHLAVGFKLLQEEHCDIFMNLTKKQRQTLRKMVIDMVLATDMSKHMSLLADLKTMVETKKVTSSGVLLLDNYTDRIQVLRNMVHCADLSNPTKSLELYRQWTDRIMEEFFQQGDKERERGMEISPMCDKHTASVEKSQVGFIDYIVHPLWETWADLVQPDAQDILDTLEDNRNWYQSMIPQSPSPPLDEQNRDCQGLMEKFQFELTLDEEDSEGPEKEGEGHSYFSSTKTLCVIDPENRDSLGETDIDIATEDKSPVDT
Chain of Lysosomal acid glucosylceramidase (Homo sapiens) (P04062 whole entry, looked up): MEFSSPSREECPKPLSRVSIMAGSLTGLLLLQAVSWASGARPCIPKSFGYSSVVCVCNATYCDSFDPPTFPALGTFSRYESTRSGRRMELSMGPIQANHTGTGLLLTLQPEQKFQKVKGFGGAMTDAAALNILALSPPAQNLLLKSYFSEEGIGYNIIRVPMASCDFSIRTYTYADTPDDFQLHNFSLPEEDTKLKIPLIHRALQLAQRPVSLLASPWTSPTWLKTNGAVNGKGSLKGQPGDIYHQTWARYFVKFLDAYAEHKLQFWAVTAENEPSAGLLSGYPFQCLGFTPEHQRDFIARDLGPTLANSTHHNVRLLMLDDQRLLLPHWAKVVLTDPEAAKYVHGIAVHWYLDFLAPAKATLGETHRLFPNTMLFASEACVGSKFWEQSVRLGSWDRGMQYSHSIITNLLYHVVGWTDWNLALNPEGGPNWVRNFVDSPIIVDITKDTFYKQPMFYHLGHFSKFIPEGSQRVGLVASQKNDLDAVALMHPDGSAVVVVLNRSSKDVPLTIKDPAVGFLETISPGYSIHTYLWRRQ
Chain of ATP-dependent 6-phosphofructokinase (Trypanosoma brucei brucei) (O15648 whole entry, looked up): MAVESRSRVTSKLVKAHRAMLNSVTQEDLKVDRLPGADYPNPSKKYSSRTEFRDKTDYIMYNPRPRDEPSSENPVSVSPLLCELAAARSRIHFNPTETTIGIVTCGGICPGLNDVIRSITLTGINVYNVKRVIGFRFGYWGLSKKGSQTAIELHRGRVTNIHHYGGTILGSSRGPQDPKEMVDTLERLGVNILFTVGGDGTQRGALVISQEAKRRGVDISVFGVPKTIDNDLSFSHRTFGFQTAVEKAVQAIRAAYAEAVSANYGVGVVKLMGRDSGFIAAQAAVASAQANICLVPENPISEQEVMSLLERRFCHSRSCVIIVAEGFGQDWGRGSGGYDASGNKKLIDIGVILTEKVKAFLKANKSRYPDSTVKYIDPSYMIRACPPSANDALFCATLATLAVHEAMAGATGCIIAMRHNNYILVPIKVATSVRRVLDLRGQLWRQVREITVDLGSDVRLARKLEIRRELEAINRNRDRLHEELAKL
Chain of Cytochrome P450 2C19 (Homo sapiens) (P33261 whole entry, looked up): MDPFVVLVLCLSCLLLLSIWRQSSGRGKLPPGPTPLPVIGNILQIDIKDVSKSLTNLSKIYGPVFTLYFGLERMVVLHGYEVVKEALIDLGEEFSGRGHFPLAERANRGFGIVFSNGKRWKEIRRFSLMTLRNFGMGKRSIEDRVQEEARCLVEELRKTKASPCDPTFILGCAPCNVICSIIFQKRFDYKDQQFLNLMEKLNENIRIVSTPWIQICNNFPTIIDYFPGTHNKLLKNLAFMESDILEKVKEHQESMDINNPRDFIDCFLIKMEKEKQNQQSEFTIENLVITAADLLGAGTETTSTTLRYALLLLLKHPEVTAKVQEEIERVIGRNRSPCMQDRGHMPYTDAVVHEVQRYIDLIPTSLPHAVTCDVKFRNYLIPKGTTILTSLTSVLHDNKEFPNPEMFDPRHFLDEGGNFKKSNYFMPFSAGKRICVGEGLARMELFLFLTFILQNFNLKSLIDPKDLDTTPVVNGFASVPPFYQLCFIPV
Chain of Cytochrome P450 1A2 (Homo sapiens) (P05177 whole entry, looked up): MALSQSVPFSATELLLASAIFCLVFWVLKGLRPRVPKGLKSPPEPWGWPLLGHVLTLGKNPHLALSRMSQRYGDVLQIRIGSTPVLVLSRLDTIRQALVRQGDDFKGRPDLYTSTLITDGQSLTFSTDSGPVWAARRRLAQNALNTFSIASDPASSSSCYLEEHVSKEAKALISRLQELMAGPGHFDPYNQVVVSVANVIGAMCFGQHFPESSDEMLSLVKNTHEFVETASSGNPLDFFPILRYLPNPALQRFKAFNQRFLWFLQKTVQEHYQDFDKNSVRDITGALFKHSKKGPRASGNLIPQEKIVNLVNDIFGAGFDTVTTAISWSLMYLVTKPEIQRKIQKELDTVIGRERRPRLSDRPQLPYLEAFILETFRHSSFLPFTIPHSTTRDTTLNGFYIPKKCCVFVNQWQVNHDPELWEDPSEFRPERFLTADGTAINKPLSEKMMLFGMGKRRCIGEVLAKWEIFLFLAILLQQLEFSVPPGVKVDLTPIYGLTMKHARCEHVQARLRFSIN

In the case of `O=C(O)Cc1[nH]cnc1C(=O)O`, the Potency in [1] is over 11.4 µM; in [5], over 46 µM; in test [6], over 9.22 µM. In addition, the activity change, negative = inhibition was -11% in test [2] and 7.88% in test [3]. For the same compound, in test [4], the activity, negative = inhibition was -3.92%.
With `NC(N)=NCCCC(=O)O`, the Potency was over 11.4 µM in test [1], over 46 µM in [5] and over 9.22 µM in test [6]. The results for the activity change, negative = inhibition in test [2] and in test [3] were -2.56% and 13.2%, respectively. For the same compound, the activity, negative = inhibition in [4] is 4.79%. In addition, the Potency result in test [7] and in [8] was “inactive” each time.
In the case of `C[C@H](CCC(=O)O)[C@H]1CC[C@@H]2[C@H]3[C@@H](C[C@@H](O)[C@]21C)[C@]1(C)CC[C@H](O)C[C@@H]1C[C@@H]3O`, the Potency is over 11.4 µM in test [1], over 46 µM in [5] and over 9.22 µM in [6]. In addition, the activity change, negative = inhibition in test [2] was 1.25%; in test [3] it was 14.6%. The activity, negative = inhibition in [4] is 13%; in test [10] (parasite line A), -6.11%; in test [10] (parasite line B) it was -10.8%. Besides, the Potency result in [7], in [8], in test [11], in test [12] and in test [13] was “inactive” each time. Also, the outcome in [9] was inactive.
In the case of `COc1ccc(-c2nc3cnc(OC)nc3n(Cc3cccs3)c2=O)cc1`, the Potency was over 11.4 µM in test [1], over 9.22 µM in test [5] and over 46 µM in test [6]. Further, the results for the activity change, negative = inhibition in [2] and in [3] were 20.7% and 8.9%, respectively. In test [4], the activity, negative = inhibition was 14.3%. The Potency entry in test [7] is “inactive”.
As for `COc1cc(O)c2c(O)c3c(c4c2c1[C@@]1(C4)C(C)=CCCC1(C)C)[C@H](O)[C@@]1(O)CC(=O)C(C(N)=O)=C(O)[C@]1(O)C3=O`, the Potency in test [1] was over 11.4 µM; in [14] it was 3.16 µM (active); in test [5] it was over 46 µM; in test [6] it was over 9.22 µM; in [15] it was 2.51 µM (active). Moreover, the activity change, negative = inhibition in test [2] is -27.8%. In addition, the Potency result in [7] and in test [8] was “inactive” in each case.
Regarding `CC(C)(C)c1ccc(CN2CCN([C@H](c3ccccc3)c3ccc(Cl)cc3)CC2)cc1`, the Potency in test [1] was over 11.4 µM; in test [5], over 46 µM; in test [6] it was over 9.22 µM; in [10] (parasite line A), 7.94 µM (active); in [10] (parasite line B) it was 12.6 µM (active); in [11], 7.94 µM (active). For the same compound, the Potency in test [12] was 8.91 µM (active); in test [13], 3.38 µM (active). Moreover, the results for the activity change, negative = inhibition in test [2] and in test [3] were 2.89% and -9.36%, respectively. The activity, negative = inhibition in test [4] is 0.758%. For the same compound, the Potency result in [7] and in test [8] was “inactive” each time. The compound was classed as inactive in test [9].
`O=C(O)CSc1ccc([N+](=O)[O-])cc1[N+](=O)[O-]`: the values for the Potency in test [1], in [5] and in test [6] were over 11.4 µM, over 46 µM and over 9.22 µM, respectively. The figures for the activity change, negative = inhibition in test [2] and in test [3] were 10.9% and -3.03%, respectively. In addition, the activity, negative = inhibition in [4] was 9.83%. The Potency result in test [7] and in test [8] was “inactive” in each case.
